ALDH1A1 inh: inhibitors of human aldehyde dehydrogenase 1A1. P00352. Purified ALDH1A1, NADH fluorescence, propionaldehyde substrate. Potency, µM (highest dose often 75.3 µM), actives largely listed as inhibitors. 7.3% of 220,000 active. AID 1030; active means well fitted inhibition curve with a large enough effect, not every such curve was filed as active; inconclusive means small, poorly fitted or top-dose-only effect, or another doubt; inactive means no such curve, though single readings can be large or run the other way
Target sequence (P00352 whole entry, looked up): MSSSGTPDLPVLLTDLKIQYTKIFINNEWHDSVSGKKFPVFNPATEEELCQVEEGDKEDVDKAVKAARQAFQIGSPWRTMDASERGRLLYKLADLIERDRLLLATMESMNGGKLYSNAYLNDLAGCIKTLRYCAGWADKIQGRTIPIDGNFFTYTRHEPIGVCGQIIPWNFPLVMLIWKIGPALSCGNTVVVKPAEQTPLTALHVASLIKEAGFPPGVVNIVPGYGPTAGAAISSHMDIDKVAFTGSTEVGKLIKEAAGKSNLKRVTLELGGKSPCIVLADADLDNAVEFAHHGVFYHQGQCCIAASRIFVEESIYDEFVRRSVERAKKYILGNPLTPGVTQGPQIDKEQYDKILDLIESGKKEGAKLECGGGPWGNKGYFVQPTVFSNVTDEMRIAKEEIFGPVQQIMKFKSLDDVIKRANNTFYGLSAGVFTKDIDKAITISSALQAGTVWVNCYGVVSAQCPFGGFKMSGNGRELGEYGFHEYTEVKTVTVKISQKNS
NPSR antag: blocks cAMP signaling of the human neuropeptide S receptor | Q6W5P4 | CHO-NPSR cells, cAMP TR-FRET, antagonist mode | Potency, µM (highest dose often 38.3 µM), most hits filed as inhibitors | 1% of 220,000 active; further: nearly all actives have a fitted effect of over 50% in size
FBPA coupling cs: inhibits coupling enzyme system, counter-screen for aldolase hits; coupling enzyme system counterscreen, AmpLite Red fluorescence; activity change, negative = inhibition, % at 58.2 µM, hits read low; 0.67% of 290,000 active; in the data active means activity change below about -30%
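Final compound at 57.5 uM, incubated 10 min at RT with coupling enzyme reagent (glyceraldehyde-3-phosphate), then 20 min with substrate and AmpLite Red detection. Fluorescence read at 525/598 nm; tests interference with the coupling assay, not aldolase inhibition.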
Sfp PPTase inh: inhibitors of Bacillus subtilis Sfp phosphopantetheinyl transferase. Biochemical Sfp PPTase activity, qHTS. Potency, µM, actives largely listed as inhibitors. 3.5% of 310,000 active. AID 1490;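 further: the enzyme is Sfp with the accession as filed and its product quenches rhodamine fluorescence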
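Reaction rates are the 30-min fluorescence difference (ex 525, em 598 nm) in wells containing 15 nM Sfp, 5 uM rhodamine-CoA and 12.5 uM BHQ-2-YbbR at pH 7.6 with 10 mM MgCl2.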
JMJD2E inh: inhibitors of human JMJD2E histone demethylase. B2RXH2. JMJD2E catalytic domain, FDH-coupled NADH fluorescence (FDH is formaldehyde dehydrogenase). Potency, µM (titrated, usually from 57.1 µM), most hits filed as inhibitors. AID 2147. 1.6% of 230,000 active; active means well fitted inhibition curve with a large enough effect, not every such curve was filed as active; inconclusive means small, poorly fitted or top-dose-only effect, or another doubt; inactive means no such curve, though single readings can be large or run the other way; further: nearly all actives have a fitted effect of over 50% in size
RGS12 GoLoco inh: inhibitors of human Gai1-RGS12 GoLoco interaction (red fluorophore); P63096; Gai1:RGS12 GoLoco peptide FP, rhodamine, 10 min; Potency, µM (doses to about 61.6 µM), usual class: inhibitors; 0.44% of 230,000 active; AID 880; active means well fitted inhibition curve with a large enough effect, not every such curve was filed as active; inactive means no such curve, though single readings can be large or run the other way; further: nearly all actives have a fitted effect of over 30% in size
Hits are given with their value; . = inactive; ? = inconclusive; / = no result given; ! = not confirmed by another sample; [ ] = remark or other dose. Sampled rows, rich in hits. Any-hit rate of the full collection: about 8.5%. Unless noted, the call rests on the fitted dose curve; in most records, active means well fitted curve in the direction sought with a large enough effect; inconclusive means small, poorly fitted or top-dose-only effect, or another doubt; inactive means no such curve, though single readings can be large; an effect the other way counts as inactive or inconclusive.

SMILES | ALDH1A1 inh | NPSR antag | FBPA coupling cs | Sfp PPTase inh | JMJD2E inh | RGS12 GoLoco inh
CN(C)S(=O)(=O)c1cccc(NC(=S)N(CCC#N)Cc2cccnc2)c1 | ? | . | . | . | . | .
CCOC(=O)c1cnc(SC2CC(=O)N(c3ccc(OC)c(OC)c3)C2=O)nc1N (stereo not given) | ? | . | . | . | . | .
COC(=O)c1c(NC(=S)Nc2ccc(F)cc2[N+](=O)[O-])sc2c1CCCCC2 | 4µM | . | . | 14µM | . | /
CC(C)(C)c1csc(NC(=O)Cn2cnc3ccccc3c2=O)n1 | 13µM | . | . | 20µM | . | .
CCOC(=O)c1sc(N/N=C/c2cccc(C)c2)nc1C | . | . | . | . | ? | .
CCN1CCN(c2nnc(-c3ccc(C)cc3)c3ccccc23)CC1 | / | / | . | . | / | /
Cc1ccccc1N1CCN(C2=NC(=O)/C(=C\c3cccs3)S2)CC1 | 16µM | . | . | . | . | .
CCN(CC)S(=O)(=O)c1ccc(NS(=O)(=O)c2ccc3oc(=O)[nH]c3c2)cc1 | / | / | . | . | / | /
CCOC(=O)N1CCN(S(=O)(=O)c2ccc(OCC)c(C)c2)CC1 | 16µM | . | . | . | . | .
Cc1cc(NCCCCO)n2c(nc3ccccc32)c1C#N | ? | . | . | . | ? | .
CC1Cc2cc(/C(O)=C3/C(=O)C(=O)N(CCN4CCOCC4)C3c3cccc(Cl)c3)ccc2O1 (stereo not given) | 11µM | . | . | . | . | .
COC(=O)CC1C(C)(C)C(OC(C)=O)C2CC3C4CC(=O)OC(c5ccoc5)[C@]4(C)CCC3[C@@]1(C)C2=O (stereo not given in full) | ? | / | . | . | . | .
OC(Cc1cccnc1)(Cc1cccnc1)c1cc2ccccc2[nH]1 | . | . | . | . | . | .
CCOC(=O)c1cc(C(=O)OCC)cc(-n2c(C)cc(C(=O)CN3CCOCC3)c2C)c1 | ? | . | . | . | 13µM | .
O=C(NCc1ccccc1)c1cccc(COc2ccc(Cl)cc2)c1 | ? | . | . | . | . | .
COc1ccc(/C=C2/C(=O)C(C)(C(C)C)CCC2C)cc1 (stereo not given) | / | / | . | . | / | /
CC(C)OC(=O)c1cccc(C(=O)OCc2ccco2)n1 | 8.9µM | . | . | . | . | .
N=C(N)SCc1ccc(O)c([N+](=O)[O-])c1 | / | ? | . | 79µM | . | .
COc1cc2c(cc1/C=C1/NC(=O)N(CC(=O)Nc3ccccc3)C1=O)OCO2 | . | . | . | . | . | .
CC(=O)Nc1sc(C)c(C)c1C(=O)Nc1ccc(C)cc1 | . | . | . | . | . | .
COc1ccc(C(=O)NCC(=O)NCC(=O)OCC(=O)c2cccs2)cc1 | 16µM | . | . | . | ? | .
Cn1c(=O)[nH]c(=O)c2[nH]c(N(Cc3ccccc3)Cc3ccccc3)nc21 | . | ? | . | 89µM | . | .
CCCN(CC(=O)Nc1cc(Cl)ccc1Cl)C(=O)/C=C/c1ccco1 | . | . | . | ? | . | .
CN(C)c1ccc(CNc2ccc3c(c2)ncn3C(C)(C)C)cc1 | / | / | . | . | / | /
O=C(OCC(=O)N1CCCC1)c1cc(Cl)ccc1Cl | / | / | . | . | / | /
SMILES | ALDH1A1 inh | NPSR antag | FBPA coupling cs | Sfp PPTase inh | JMJD2E inh | RGS12 GoLoco inh
Cc1ccc(S(=O)(=O)NCC2CCC(C(=O)NCc3ccco3)CC2)cc1 (stereo not given) | 2.82µM | . | . | . | . | .
COc1ccc(C(=O)NCC(=O)OCC(=O)c2ccc3c(c2)OCCO3)cc1 | 7.9µM | . | . | . | . | .
COC(=O)c1cc(=O)nc2sc(-c3cccs3)nn12 | ? | . | . | . | . | .
O=C1CC(SCc2nc3ccccc3[nH]2)C(=O)N1c1cccc(Cl)c1 (stereo not given) | 11µM | . | . | . | ? | .
O=C(N/N=C/c1ccc(-c2ccccc2[N+](=O)[O-])o1)[C@H]1C[C@@H]1c1ccccc1 | . | . | -44 | 25µM | . | .
Cc1ccccc1-n1sc2cc(F)ccc2c1=O | 0.56µM | . | . | 0.56µM | 11µM | 28µM
COc1ccc(-c2nc3c(c4c2C[C@H](c2ccccc2)OC4)CN(C(=O)Nc2cccc(C#N)c2)CC3)c(C)c1 | ? | / | . | . | .[11.4 µM] | .[14.2 µM]
O=C(O)/C=C/C(=O)Nc1ccc(C2(c3ccc(NC(=O)/C=C/C(=O)O)cc3)c3ccccc3-c3ccccc32)cc1 | / | / | . | . | / | /
CC(C)C(=O)N1CCN(c2ccc([N+](=O)[O-])cc2Cl)CC1 | 14µM | . | . | . | . | .
O=C(COc1ccc(S(=O)(=O)NC2CCCCC2)cc1)NCCC1=CCCCC1 | 7.08µM | . | . | . | . | .
CC(C(=O)O)N1C(=O)C2C3c4ccccc4C(c4ccccc43)[C@@H]2C1=O (stereo not given in full) | / | / | . | . | / | /
Cc1cccc2cc(C(c3nnnn3Cc3ccc4c(c3)OCO4)N3CCCC3)c(=O)[nH]c12 (stereo not given) | ? | . | . | 56µM | ? | .
C=CCn1cc(/C=N/NC(=O)COc2cccc3cccnc23)c2ccccc21 | 17.8µM | . | . | ? | ? | .
O=[N+]([O-])c1ccc(Cl)c(/C=N/n2c(-c3ccncc3)n[nH]c2=S)c1 | / | . | . | 56.2µM | . | .
O=C(CN(c1ccc(Cl)cc1)S(=O)(=O)c1ccc(Cl)c([N+](=O)[O-])c1)NCCc1ccccc1 | 25µM | . | . | . | . | .
O=[N+]([O-])c1ccc(NNS(=O)(=O)c2cc(Cl)ccc2Cl)nc1 | / | / | / | 35.5µM | / | /
COC(=O)N1[C@H](C)C=C[C@]1(Cc1ccccc1)C(=O)NCc1ccc(C)o1 | ? | / | . | 45µM | . | .
O=C(CSc1nc2ncccc2[nH]1)c1ccc2c(c1)OCO2 | / | ? | . | . | . | .
C/C(=N\Nc1ccc(Cl)c(C(=O)O)c1)c1ccccn1 | / | . | . | 79µM | . | .
Cc1ccc(-c2nc3ccc([N+](=O)[O-])cc3[nH]2)cc1 | ? | . | -31 | . | . | .
COc1ccc(Nc2ccccc2N)cc1 | ? | . | . | . | 10µM | .
COc1ccc(-n2c(COc3ccccc3)nnc2SCC(N)=O)cc1 | . | . | . | . | . | .
CC(C)c1cc(C(=O)OCC(=O)N2CCN(C(=O)c3ccco3)CC2)c(O)c(C(C)C)c1 | / | / | / | . | / | /
O=C(NCc1cccc(C(F)(F)F)c1)C1CCC(=O)N(C2CCCCCC2)C1 (stereo not given) | / | / | . | . | / | /
COc1ccccc1N1C(=O)CC(Sc2nccc(C)n2)C1=O (stereo not given) | . | . | . | . | . | .
CCOC(=O)c1[nH]ncc1CN1CCCC(C(=O)c2cccc3ccccc23)C1 (stereo not given) | . | . | . | . | . | .
CC(=O)Nc1ccc(N2C(=O)CC(Sc3nc4ccccc4s3)C2=O)cc1 (stereo not given) | 0.708µM | . | . | . | . | .
CSc1nsc(/C=C/Nc2ccc(C(=O)O)cc2)c1C#N | 10µM | . | . | . | 22µM | .
